High-throughput results as filed in PubChem BioAssay.
SMN2 splice enh: enhancers of SMN2 splice variant expression; Potency, µM (titrated, usually from 46.1 µM), inactives show at the highest dose activity change, positive = activation, hits mostly activators; HEK293 SMN2-luciferase splicing reporter, luminescence, 30-36 h; 210,000 tested, 2.8% active; AID 1458; note: % of control where 0% means no effect; nearly all actives have a fitted effect of over 55% in size
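qHTS luciferase splicing reporter: luminescence rises when SMN2 exon 7 is included in transfected HEK293 cells. Compound exposure lasted 30-36 h at 37C, with 4.5 mM final sodium butyrate as control, followed by a ONE-Glo read.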
KinaseGlo FLuc: Kinase-Glo luciferase inhibition (counter-screen); Q27757; Kinase-Glo luciferase, ATP luminescence, 8 min; Potency, µM (titrated, usually from 38.3 µM), for the others: at the highest dose activity change, negative = inhibition, most hits filed as inhibitors; 200,000 tested, 0.28% active; AID 1379; note: % is set by controls: 0 for no effect and ±100 for the full control effect; nearly all actives have a fitted effect of over 60% in size
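Recombinant Kinase-Glo luciferase, 10 uM ATP (linear range), luciferin; imidazole pH 7.2 / KCl / MgCl2 / Tween / BSA buffer; 8 min RT; luminescence.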
FLuc counter: firefly luciferase modulation, counter-screen for miR-21 project. P08659. purified FLuc, Km substrates, luminescence inhibition. Potency, µM (titrated, usually from 57.5 µM), without a hit: at the highest dose activity change, negative = inhibition, hits mostly inhibitors. 360,000 tested, 6.9% active;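 note: plate controls were vehicle for no effect and reference inhibitor for full effect; nearly all actives have a fitted effect of over 55% in size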
Target sequence (P08659 whole entry, looked up): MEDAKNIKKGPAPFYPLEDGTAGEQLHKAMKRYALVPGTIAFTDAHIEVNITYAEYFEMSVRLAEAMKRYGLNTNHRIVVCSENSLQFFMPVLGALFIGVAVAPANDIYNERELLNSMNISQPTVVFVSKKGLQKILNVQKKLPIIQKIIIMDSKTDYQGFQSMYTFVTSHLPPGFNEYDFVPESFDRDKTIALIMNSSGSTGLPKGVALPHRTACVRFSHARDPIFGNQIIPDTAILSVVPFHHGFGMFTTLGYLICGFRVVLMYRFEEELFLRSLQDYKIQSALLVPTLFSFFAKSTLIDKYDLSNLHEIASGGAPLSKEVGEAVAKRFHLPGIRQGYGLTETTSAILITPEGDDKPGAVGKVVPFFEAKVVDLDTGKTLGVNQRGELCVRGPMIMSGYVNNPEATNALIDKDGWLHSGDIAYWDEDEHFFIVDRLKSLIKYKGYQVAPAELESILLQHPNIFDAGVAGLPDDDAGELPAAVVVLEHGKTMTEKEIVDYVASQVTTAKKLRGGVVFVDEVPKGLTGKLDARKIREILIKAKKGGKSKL
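Purified P. pyralis luciferase, 10 nM final, with Km-level 10 uM D-luciferin and 10 uM ATP in 50 mM Tris acetate pH 7.5, 10 mM Mg acetate, 0.01% Tween-20, 0.05% BSA; 6-point qHTS titration about 60 µM downward; luminescence read.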
ELG1 genotoxic: induces genotoxicity in HEK293T cells with luciferase-tagged ELG1 | Potency, µM (series often up to 46 µM), without a hit: at the top dose activity change, positive = activation, most hits filed as activators | 330,000 tested, 1.3% active | AID 504466 | HEK293T ELG1-luciferase reporter, luminescence, 16 h; note: % of control where 0% means no effect; nearly all actives have a fitted effect of over 60% in size
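Cells (2,000/well) expressing the ELG1-luciferase fusion are dosed by pin tool and kept 16 hr at 37 °C, 5% CO2. Signal comes from ONE-Glo luciferase reagent after 30 min at room temperature.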
NPC1 promoter act: activators of NPC1 promoter | AID 485313 | 320,000 tested, 2.4% active | Potency, µM (titrated, usually from 9.22 µM), for the others: at the highest dose activation, usual class: activators | Huh7 NPC1 promoter luciferase reporter, 24 h; note: % of control where 0% means no effect; nearly all actives have a fitted effect of over 60% in size
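Stable NPC1-promoter luciferase Huh7 line; cpd (DMSO) 24 h, 37 °C, 5% CO2; Amplite luciferase reagent 10 min RT; luminescence readout. qHTS format.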
Rab9 promoter act: activators of Rab9 promoter | AID 485297 | Potency, µM (titrated, usually from 9.22 µM), inactives show at the top dose activation, negative = inhibition, actives largely listed as activators | 320,000 tested, 2.8% active | Huh7 Rab9 promoter-luciferase reporter, luminescence, 24 h; note: % of control where 0% means no effect; nearly all actives have a fitted effect of over 60% in size
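Luminescence from Amplite-detected luciferase (10 minutes, ambient) reports Rab9 promoter activation. Before that, stable Rab9-luciferase Huh7 cells (1500/well, reduced-serum OP-MEM I plus 10% FBS) were exposed to compound for 24 hours at 37C.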
An asterisk follows results filed as active; ? = inconclusive; . = no result given; ! = not confirmed by another sample; [ ] = dose if it differs, or a comment. Only some compounds are listed: those with a hit (about 7.5% of all), similar ones and a draw of the others. Calls come from the whole dose curve; as a rule, active = well fitted curve in the direction sought with a large enough effect; inconclusive = small, poorly fitted or top-dose-only effect, or another doubt; inactive = no such curve, though single readings can be large; an effect the other way counts as inactive or inconclusive. Potency is the fitted concentration of half-maximal effect.

SMILES | SMN2 splice enh | KinaseGlo FLuc | FLuc counter | ELG1 genotoxic | NPC1 promoter act | Rab9 promoter act
O=C(Nc1ccc2c(c1)OCO2)c1cc(-c2ccc(O)cc2)on1 | . | . | ? | ? | 3.5µM* | ?
Cc1cc(NC(=S)NC(=O)C2CC2)ccc1Br | . | . | 24µM* | 4% | -13% | 22%
COc1cccc(C(=O)Nc2ccc3c(c2)C(=O)c2ccccc2C3=O)c1 | -15%[1.84 µM] | -5% | ? | ? | 3.2µM* | ?
Clc1cc(NCc2cccs2)ccc1N1CCOCC1 | ? | 2% | ? | 18µM* | ? | ?
O=C(c1cc(-c2ccc(F)cc2)on1)N1CCOCC1 | . | . | 6µM* | ? | 1.1µM* | 1.6µM*
COc1ccc(C(=O)Nc2cccc(C(=O)N3CCCC3)c2)cc1 | ? | -1% | 15µM* | ? | ? | 22%
CCCCOc1ccccc1C(=O)N(Cc1sccc1C)C1CCS(=O)(=O)C1 (centres undefined) | -4% | . | 0% | . | . | .
COc1cc(/C=C/C(=O)OCN2C(=O)c3ccccc3C2=O)ccc1OC(F)F | . | . | 2% | 6% | -1% | -3%
O=c1[nH]c(-c2ccccn2)nc2ccccc12 | . | . | 24µM* | ? | ? | ?
Cc1ccc(NCc2nc3ccccc3n2C)cc1C | . | . | 4.8µM* | ? | 3.5µM* | 2.8µM*
OCCOCCNc1ncnc2c1cnn2-c1ccccc1 | -18% | 1% | ? | -3% | 2.2µM* | ?
CC(C)(C)c1ccc(C(=O)NCCOc2ccccc2)cc1 | . | . | 0.34µM* | 0.73µM* | 0.32µM* | ?
Oc1ccc(Nc2ncnc3ccccc23)cc1 | . | . | ? | 9% | -1% | 4%
Cc1cccc(-c2nc(C#N)c(NC3CCCCC3)o2)c1 | 10µM* | -1% | 7.6µM* | ? | 2.5µM* | 1.8µM*
Cc1cccc(NC(=O)c2sc3nc4n(c(=O)c3c2C)N=C(c2ccc(F)cc2)CS4)c1C | . | . | -2% | . | . | .
COc1ccc(-c2nnc(CSc3ncnc4sc5c(c34)CCC5)o2)cc1OC | -4% | -11% | 11% | 23µM* | -2% | -3%
CN(C)CCN(C(=O)c1ccco1)c1nc2cc3c(cc2s1)OCCO3 | . | . | -12% | 18µM* | 18% | 18%
Cc1c([N+](=O)[O-])cc(C(=O)Nc2ccc3ncccc3c2)cc1[N+](=O)[O-] | . | . | -1% | 1% | -1% | 8%
CCCCn1c(N)c(N(CCOC)C(=O)COC(=O)CCOc2ccccc2C)c(=O)[nH]c1=O | . | . | 6% | -2% | 1% | 2%
Cc1cc(OCC(=O)N(C)Cc2ccccc2)ccc1Cl | . | . | 15µM* | 14% | ? | 4.5µM*
COc1ccc(CNCCC(c2ccc3c(c2)OCO3)c2ccccc2OC)cc1 (centres undefined) | -23% | . | -2% | . | . | .
O=C(O)c1cc(/C=C/c2ccc(N3CCOCC3)cc2)nc2ccccc12 | ? | 11µM* | 0.48µM* | 13% | ? | ?
Cc1ccc(NC(=O)C2CCCN(C(=O)c3cnn(-c4ccccc4)c3-n3cccc3)C2)cc1 (centres undefined) | 14% | . | -15% | . | . | .
COc1cccc(C2Nc3ccc4ccccc4c3C3=C2C(=O)CC(C)(C)C3)c1OCC(=O)O (centres undefined) | . | . | 4% | 4% | 0% | -1%
CC(C)NC(=O)NC(=O)CSc1nnc(-c2c[nH]c3ccccc23)o1 | . | . | -1% | 3% | 3% | 2%
SMILES | SMN2 splice enh | KinaseGlo FLuc | FLuc counter | ELG1 genotoxic | NPC1 promoter act | Rab9 promoter act
CC(C)OCCCNc1ncnc2c1cnn2-c1ccccc1 | -10% | -5% | 4.3µM* | -1% | 1.4µM* | 0.45µM*
CC1CN(C(=O)N2CCC(C(=O)NCCCc3ccccc3)CC2)c2cc(Cl)ccc2O1 (centres undefined) | . | . | -9% | . | . | .
Cc1c(Cc2ccccc2)c(=O)oc2cc(O)cc(O)c12 | -5% | -1% | -16% | -6% | -3% | -1%
Cc1ccc(S(=O)(=O)NOCc2ccccc2)cc1 | . | . | . | 2% | . | .
Nc1c(-c2cccc([N+](=O)[O-])c2)nc2ccccn12 | ? | ? | 17µM* | ? | ? | 3.2µM*
COc1ccc(C(=O)NC(C)CCn2cccn2)cc1OC1CCN(C(C)C)CC1 (centres undefined) | . | . | -1% | 3% | -5% | 2%
CCn1nc(C(=O)Nc2ccc(S(=O)(=O)Nc3nccs3)cc2)c2ccccc2c1=O | 14µM* | 1% | 4% | 5% | 0% | 1%
Cc1cc(C(=O)NCC(c2ccco2)N(C)C)ccc1[N+](=O)[O-] (centres undefined) | . | . | -5% | 6% | 0% | 1%
COc1cccc(N2CCN(CC(=O)Nc3ccccc3C(=O)NCc3ccccc3)CC2)c1 | . | . | -1% | -1% | -1% | -8%
CCOC(=O)c1c(C)[nH]c(C)c1C(=O)CSc1nnc(-c2ccncc2)n1Cc1ccccc1 | -8% | -1% | 0% | -9% | 5% | 23%
Cn1c(=O)c2c(nc(CN3CCN(c4ccccc4F)CC3)n2Cc2ccc(F)cc2)n(C)c1=O | 5% | . | -8% | . | . | .
Cc1ccc(NC(=O)Nc2ccon2)cc1Cl | . | . | 19µM* | 3% | 21% | 23%
CCc1ccccc1NC(=O)C1=CN2CCS(=O)(=O)N=C2C=C1 | . | . | 5% | 2% | -2% | 0%
COc1ccc(CCNC(=O)C(=O)c2cn(CC(=O)N3CCOCC3)c3ccccc23)cc1OC | . | . | 21µM* | 6% | -1% | 1%
Cc1ccc(NC(=O)COC(=O)c2c(C)nn(-c3ccccc3)c2C)cc1 | . | . | -2% | 2% | 0% | -6%
COc1cccc(-c2cc(C(=O)NC3CCCCC3)no2)c1 | . | . | 6µM* | ? | ? | 3.2µM*
Cc1occc1C(=O)N/N=C/c1ccccn1 | . | ? | ? | ? | 25% | ?
CN(C)c1ccc(/C=C(\C#N)c2nc3ccccc3c(=O)[nH]2)cc1 | -3% | . | 0.3µM* | . | . | .
CSc1ccc(/C=C/C(=O)OCC(=O)c2ccc[nH]2)cc1 | . | . | -10% | 2% | 13% | ?
Cc1c(/C=C/C(=O)c2ccccc2O)cnn1C | 16µM* | ? | 1.3µM* | ? | 3.5µM* | 2.5µM*
CN(CC(=O)Nc1ccc(F)c(F)c1F)C(=O)c1ccc(=O)[nH]c1 | . | . | 4.3µM* | 4.6µM* | 0.89µM* | 1.1µM*
C[N+](C)(N)Cc1nc(-c2ccc(Cl)cc2)no1 | 19%[9.22 µM] | -2%[7.66 µM] | . | . | . | .
Cc1ccc(N2CC(c3nnc(NC(=O)c4ccco4)s3)CC2=O)cc1Cl (centres undefined) | . | . | -20% | . | . | .
COc1ccc(-c2coc3cc(O)cc(O)c3c2=O)cc1OC | . | . | ? | ? | 22% | 24%
CC(C)(C)NS(=O)(=O)c1ccc(NC(=O)C2CC(=O)N(CCc3ccc(F)cc3)C2)cc1 (centres undefined) | . | . | -3% | 1% | 0% | 2%
O=C(O)c1cc(NC(=O)c2ccc(Br)cc2)cc(NC(=O)c2ccc(Br)cc2)c1 | . | . | 21µM* | -5% | -6% | 14%
